# POLI inh – qHTS for Inhibitors of Polymerase Iota; DNA polymerase iota (Homo sapiens), Q9UNA4; Pol iota fluorescent replication assay, 10 min; Potency, µM (series often up to 115 µM), without a hit: at the top dose activity, negative = inhibition, most hits filed as inhibitors; actives 1% (n = 390,000); AID 588590, 2011; further: potency means the concentration at half of the fitted maximal effect
#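 Pol iota at 10 nM preincubated 15 min with compounds at room temperature; reaction started with fluorescent substrate, 50 nM final. Fluorescence read kinetically at 0 and 10 min; buffer-only wells as negative control.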
# WRN helicase inh-1 – qHTS for Inhibitors of WRN Helicase | Bifunctional 3'-5' exonuclease/ATP-dependent helicase WRN (Homo sapiens), Q14191 | WRN helicase unwinding, fluorescent forked duplex, kinetic | Potency, µM (doses to about 114 µM), for inactives: at the top dose activity change, negative = inhibition, most hits filed as inhibitors | actives 0.46% (n = 360,000) | AID 651768, 2012; further: potency means the concentration at half of the fitted maximal effect; on the % scale 0 is the no-effect control and ±100 the full control effect; nearly all actives have a fitted effect of over 55% in size
#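 Enzyme (20 nM final) and test compound sit together 15 min at room temperature before substrate addition. Substrate is a single-forked duplex oligonucleotide (100 nM) labelled with fluorophore and quencher, with 2 mM ATP; helicase unwinding raises red fluorescence, read kinetically.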
# POLB inh – qHTS Assay for Inhibitors of DNA Polymerase Beta. Pol beta primer extension/strand displacement, fluorescence kinetic. P06746. actives 1.3% (n = 340,000). Potency, µM (highest dose often 114 µM), without a hit: top-dose activity change, negative = inhibition, most hits filed as inhibitors; further: potency means the concentration at half of the fitted maximal effect; on the % scale 0 is the no-effect control and ±100 the full control effect
#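 Enzyme-only controls used 10 nM Pol beta; buffer lacking enzyme served as negative control. Compound preincubated 15 min, then 50 nM substrate added; 0 and 10 min reads at room temperature.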
# PI5P4Ka inh – qHTS for Inhibitors of phosphatidylinositol 5-phosphate 4-kinase (PI5P4K) | Phosphatidylinositol 5-phosphate 4-kinase type-2 alpha (Homo sapiens), P48426 | max response, % | PI5P4Kalpha enzyme, ADP-Glo luminescence, 60 min; hits give low values | actives 1.2% (n = 330,000); active means max response of -50% or lower; inconclusive means between -30% and -50%; inactive means -30% or higher; further: value at the top dose of about 77 µM; on the % scale 0 is the no-effect control and ±100 the full control effect
#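 Reactions run in 0.038 M HEPES pH 7.4, 0.28 mM EGTA, 0.1% CHAPS and 5% DMSO, with PI5P4Kalpha, substrate, compound and 5 microM ATP final, one hour at room temperature. Readout is ADP-Glo luminescence.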
# Pol kappa inh-1 – qHTS for Inhibitors of Polymerase Kappa. actives 0.53% (n = 400,000). DNA polymerase kappa (Homo sapiens), Q9UBT6. purified Pol kappa, fluorescent DNA synthesis assay, 10 min. Potency, µM (titrated, usually from 107 µM), for the others: at the top dose activity, negative = inhibition, hits mostly inhibitors; further: potency means the concentration at half of the fitted maximal effect; on the % scale 0 is the no-effect control and ±100 the full control effect
#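 Enzyme at 10 nM met test compounds for 15 min at room temperature. Substrate addition (50 nM final) began the reaction, which was monitored by fluorescence at 0 and 10 min.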
# Pol eta inh-1 – qHTS for Inhibitors of Polymerase Eta. Potency, µM (doses to about 114 µM), inactives show at the top dose activity change, negative = inhibition, usual class: inhibitors. DNA polymerase eta (Homo sapiens), Q9Y253. recombinant Pol eta, fluorescent DNA replication assay. actives 1.2% (n = 390,000); further: potency means the concentration at half of the fitted maximal effect; on the % scale 0 is the no-effect control and ±100 the full control effect
#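 Pol eta at 10 nM preincubated with compounds 15 min at room temperature; reaction started with fluorescent substrate (50 nM final) and read kinetically at 0 and 10 min.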
# TbPGK inh – qHTS for inhibitors of Phosphogylcerate Kinase: Hit Validation Screen; AID 686980, 2013; Potency, µM (top dose mostly 57.5 µM), for inactives: top-dose activity change, negative = inhibition, most hits filed as inhibitors; TbPGK coupled GAPDH assay, Kinase-Glo luminescence; shares compounds with Pol kappa inh-1; actives 79% (n = 500); further: potency means the concentration at half of the fitted maximal effect; on the % scale 0 is the no-effect control and ±100 the full control effect; nearly all actives have a fitted effect of over 65% in size
# POLI cherry-pick – qHTS for Inhibitors of Polymerase Iota: Confirmatory Assay for Cherry-picked Compounds; shares compounds with Pol kappa inh-1; Pol iota primer extension, TAMRA/BHQ fluorescence; Potency, µM, most hits filed as inhibitors; actives 77% (n = 1,500); further: potency means the concentration at half of the fitted maximal effect
# Pol kappa inh-2 – qHTS for Inhibitors of Polymerase Kappa: Confirmatory Assay for Cherry-picked Compounds; shares compounds with Pol eta inh-1; purified Pol-kappa, fluorescent strand-displacement substrate; AID 720501, 2013; actives 76% (n = 920); Potency, µM, hits mostly inhibitors; further: potency means the concentration at half of the fitted maximal effect
# Pol eta inh-2 – qHTS for Inhibitors of Polymerase Eta: Confirmatory Assay for Cherry-picked Compounds; AID 720502, 2013; actives 64% (n = 2,600); Pol eta primer extension, TAMRA/BHQ fluorescence, 10 min; Potency, µM, hits mostly inhibitors; shares compounds with Pol eta inh-1; further: potency means the concentration at half of the fitted maximal effect
# WRN helicase inh-2 – qHTS for Inhibitors of WRN Helicase: Confirmatory Assay for Cherry-picked Compounds; shares compounds with WRN helicase inh-1; actives 63% (n = 610); Potency, µM (highest dose often 57.1 µM), for the others: at the highest dose activity, negative = inhibition, most hits filed as inhibitors; WRN helicase DNA unwinding, fluorescence kinetic; further: potency means the concentration at half of the fitted maximal effect; nearly all actives have a fitted effect of over 65% in size
# TO displacement – qHTS for Inhibitors of WRN Helicase: Thiazole Orange DNA Binding Counterscreen; actives 10% (n = 610); shares compounds with WRN helicase inh-1; Potency, µM (doses to about 57.1 µM), for the others: at the top dose activity change, negative = inhibition, actives largely listed as inhibitors; thiazole orange DNA binding displacement, fluorescence;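 further: drop in dye fluorescence marks compound binding to DNA; potency means the concentration at half of the fitted maximal effect; on the % scale 0 is the no-effect control and ±100 the full control effect; nearly all actives have a fitted effect of over 60% in size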
# BLM helicase inh – qHTS for Inhibitors of WRN Helicase: BLM Helicase Counterscreen for WRN Inhibitors | shares compounds with WRN helicase inh-1 | Recombinant BLM helicase DNA unwinding, red fluorescence | Potency, µM (top dose mostly 57.1 µM), without a hit: at the top dose activity change, negative = inhibition, most hits filed as inhibitors | actives 60% (n = 610) | AID 720503, 2013; further: potency means the concentration at half of the fitted maximal effect; nearly all actives have a fitted effect of over 60% in size
# An asterisk follows results filed as active; i = inactive; u = inconclusive; x = no result shown; [ ] = another dose, or the depositor's remark. Sampled rows, rich in hits. Any-hit rate of the full collection: about 2.8%. Unless noted, the call rests on the fitted dose curve; in most records, active means well fitted curve in the direction sought with a large enough effect; inconclusive means small, poorly fitted or top-dose-only effect, or another doubt; inactive means no such curve, though single readings can be large; an effect the other way counts as inactive or inconclusive.
SMILES,POLI inh,WRN helicase inh-1,POLB inh,PI5P4Ka inh,Pol kappa inh-1,Pol eta inh-1,POLI cherry-pick,Pol kappa inh-2,Pol eta inh-2,WRN helicase inh-2,TO displacement,BLM helicase inh,others
COc1cc(NC(=O)C(c2ccccc2)c2ccccc2)c(C(=O)O)cc1OC,30.7%,-4.0%,56.3%,-2.6,-8.4%,-13.7%,x,x,x,x,x,x,
Cc1ccc(NC(=O)COC(=O)c2cc(=O)c3ccccc3o2)cc1F,1.5%,5.2%,x,2.8,-13.5%,-1.5%,x,x,x,x,x,x,
CC(C)(C)n1ncc2c(=O)n(Cc3cccc(C(F)(F)F)c3Cl)cnc21,5.7%,x,x,x,-15.3%,x,x,x,x,x,x,x,
N#C/C(=C\c1ccc(O)c(O)c1)C(=O)Nc1cccc2ncccc12,3.16µM*,14.1µM*,0.794µM*,-71.9*,3.98µM*,2.82µM*,6.7*,x,3.79*,4.29µM*,12.1µM*,1.71µM*,
COc1cc(NS(=O)(=O)c2ccc(NC(=S)NC(=O)/C=C/c3ccco3)cc2)ncn1,u,14.1µM*,17.8µM*,-56.5*,7.08µM*,2.24µM*,16.8*,x,4.26*,15.2µM*,-21.7%,15.2µM*,TbPGK inh=4.61µM*
N#CNC(=O)c1ccc(-n2cccc2/C=C2\NC(=O)N(CC(=O)Nc3cccc(F)c3)C2=O)cc1,x,x,x,x,x,x,29.9*,13.4*,42.6*,10.8µM*,9.61µM*,4.82µM*,
CCOc1ccc(-c2nc(SCC(=O)Nc3ccc(C)c(C)c3)n3[nH]c(=O)cc3n2)cc1,u,x,3.16µM*,x,-25.7%,50.1µM*,26.7*,x,84.9*,15.2µM*,8.9%,3.04µM*,TbPGK inh=16.3µM*
CC(O)(c1ccccc1)c1nc(-c2ccncc2)cs1 (stereo unspecified),x,u,x,-2.2,x,x,x,x,x,u,-26.9%,u,
COc1ccc(NC(=O)C2CCCO2)cc1 (stereo unspecified),18.4%,-17.7%,-0.4%,x,0.4%,-4.2%,x,x,x,x,x,x,
O=C(O)c1cccc(-n2cccc2/C=C2/NC(=O)N(c3ccc(Cl)cc3)C2=O)c1,u,3.16µM*,0.355µM*,-98.0*,1.58µM*,0.708µM*,0.752*,x,1.35*,1.36µM*,u,0.171µM*,TbPGK inh=0.259µM*
CCOc1ccc(CCNC(=O)C2CCN(C(=O)c3cc4sccc4n3CC)CC2)cc1OCC,-15.9%,x,-9.2%,x,4.7%,0.8%,x,x,x,x,x,x,
COc1ccccc1CNc1nc(NC(C)C)nc2ccsc12,x,-7.0%[57.1 µM],x,u,x,x,x,x,x,x,x,x,
Oc1ccc(C2=Nn3c(nnc3-c3ccco3)SC2)cc1O,2.24µM*,11.2µM*,3.98µM*,u,20µM*,3.16µM*,26.7*,x,19*,15.2µM*,-23.9%,17.1µM*,TbPGK inh=5.8µM*
COc1ccc(Cl)cc1N(C)c1nc(N2CCN(S(=O)(=O)c3ccc(C)cc3)CC2)c2ccccc2n1,13.5%,x,x,x,16.6%,x,x,x,x,x,x,x,
COc1ccc(Cl)cc1NC(=O)c1c(NCc2sccc2C)sc2c1CCCC2,u,x,3.1%,x,-9.5%[60.1 µM],-7.3%,x,x,x,-19.5%,u,u,
O=C(O)c1cccc(-n2cccc2/C=N/O)c1,11.2µM*,u,12.6µM*,u,35.5µM*,3.16µM*,18.9*,x,30.1*,24.1µM*,0.3%,19.2µM*,
Cc1c(Br)c(=O)oc2c(Br)c(O)c(O)cc12,12.6µM*,15.8µM*,4.47µM*,-62.9*,22.4µM*,3.16µM*,23.8*,x,5.36*,3.83µM*,u,3.41µM*,TbPGK inh=6.51µM*
CC(C)N(CCCNC(=O)Cn1c(=O)c2cccn2c2ccccc21)Cc1ccccc1,3.8%,-10.2%,1.4%,-0.6,13.5%,-3.8%,x,x,x,x,x,x,
Cc1cccc(-n2nc3c(c2NC(=O)CCCl)CSC3)c1,-12.2%,-2.3%,-1.6%,-13.7,-3.1%,0.7%,x,x,x,x,x,x,
Cn1cnc2c(NCc3ccccc3)nc(Cl)nc21,8.8%,x,x,x,-5.2%,x,x,x,x,x,x,x,
CN1C(=CC=C2C=C(I)C(=O)C(I)=C2)C(C)(C)c2ccccc21,3.55µM*,4.74µM*,u,-26.8,u,u,33.6*,75.2*,47.8*,27.1µM*,88.3%,19.2µM*,
O=C(O)c1cccc(-n2cccc2/C=C/[N+](=O)[O-])c1,u,20µM*,3.55µM*,-87.8*,14.1µM*,2.82µM*,15*,x,5.36*,17.1µM*,-5.7%,19.2µM*,TbPGK inh=20.6µM*
Oc1ccccc1-c1cc(-c2ccco2)[nH]n1,u,-13.8%,-0.3%,x,-7.1%,-5.6%,x,x,x,x,x,x,

# Screening results (PubChem BioAssay)
